Test results as given in PubChem BioAssay (Tox21).
Inconclusive results are not listed. The source made the active and inactive calls. Unless noted, calls follow the shape of the full dose curve.

Tests used:
[1] = Nuclear factor erythroid 2-related factor 2/antioxidant responsive element (Nrf2/ARE) small molecule agonists: qHTS cell viability counter screen in human keratinocytes (AID 1919968; active = well fitted curve in the direction sought with a large enough effect in the repeat runs; an effect the other way counts as inactive or inconclusive; also: nearly all actives have a fitted effect of over 55% in size)
Summary of the method: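 Cytotoxicity was multiplexed with the Nrf2/ARE luciferase assay in the same wells. Stably transfected HaCaT keratinocytes were treated with test compounds for 23 h at 37 C. Cell viability was then measured by CellTiter-Fluor fluorescence.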

[2] = Nuclear factor erythroid 2-related factor 2/antioxidant responsive element (Nrf2/ARE) small molecule agonists: luciferase reporter gene qHTS assay in human keratinocytes (AID 1919969); also: nearly all actives have a fitted effect of over 35% in size
[3] = target: Gonadotropin-releasing hormone receptor (Homo sapiens) (UniProt P30968); assay: Human gonadotropin-releasing hormone receptor (GnRHR) small molecule agonists, calcium flux assay in GnRHR-HEK293 cells (AID 1920063); also: nearly all actives have a fitted effect of over 35% in size
Chain of Gonadotropin-releasing hormone receptor (Homo sapiens) (P30968 whole entry, looked up): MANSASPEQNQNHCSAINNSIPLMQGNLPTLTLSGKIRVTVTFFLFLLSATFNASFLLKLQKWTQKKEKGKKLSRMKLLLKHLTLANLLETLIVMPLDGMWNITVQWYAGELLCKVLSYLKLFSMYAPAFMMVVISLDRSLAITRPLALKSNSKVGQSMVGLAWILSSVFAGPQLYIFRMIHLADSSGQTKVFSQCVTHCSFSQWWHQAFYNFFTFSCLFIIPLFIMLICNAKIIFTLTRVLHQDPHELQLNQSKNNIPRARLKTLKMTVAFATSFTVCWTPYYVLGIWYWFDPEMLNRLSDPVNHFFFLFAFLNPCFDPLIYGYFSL
Summary of the method: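 Agonist activity was measured as intracellular calcium flux in HEK293 cells engineered to stably express human GnRHR. After dye loading for 1 hour at 37 C, compounds in DMSO were added and fluorescence was followed for 3 minutes.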

[4] = target: KiSS-1 receptor (Homo sapiens) (UniProt Q969F8); assay: Human kisspeptin (KISS1R) small molecule agonists, calcium flux assay in KISS1R-HEK293 cells (AID 1920064; active = well fitted curve in the direction sought with a large enough effect in the repeat runs; an effect the other way counts as inactive or inconclusive)
Chain of KiSS-1 receptor (Homo sapiens) (Q969F8 whole entry, looked up): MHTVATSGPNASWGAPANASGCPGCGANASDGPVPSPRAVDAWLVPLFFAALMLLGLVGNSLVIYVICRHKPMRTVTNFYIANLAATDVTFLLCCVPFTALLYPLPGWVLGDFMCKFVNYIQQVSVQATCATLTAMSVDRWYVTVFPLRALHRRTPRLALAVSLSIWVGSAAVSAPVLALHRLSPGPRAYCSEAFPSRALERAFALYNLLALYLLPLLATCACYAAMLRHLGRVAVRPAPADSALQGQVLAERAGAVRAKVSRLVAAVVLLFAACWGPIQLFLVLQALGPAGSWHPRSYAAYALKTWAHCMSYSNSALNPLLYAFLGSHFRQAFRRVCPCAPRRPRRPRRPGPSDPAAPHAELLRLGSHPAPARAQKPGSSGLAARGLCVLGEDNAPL
Summary of the method: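 Agonist activity is monitored as intracellular calcium rise in engineered HEK293 cells carrying human KISS1R. Cells are dye-loaded for 1 h at 37 C before compound addition, and fluorescence is recorded for 3 min.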

[5] = G protein-coupled receptor (GPCR) small molecule agonists, calcium flux assay: HEK293 wild type cell line counter screen (AID 1920065)
Summary of the method: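 Seed cells, incubate 18 h (37 C, 5% CO2); add calcium dye, 1 h at 37 C; pin-transfer compounds, ATP control or DMSO; read fluorescence 480/540 nm each second for 3 min.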

[6] = p53 small molecule agonists, cell-based qHTS assay with human liver microsomes (AID 1963577)
Summary of the method: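 Cells carrying a p53-responsive bla reporter were rested 5 h (37 C, 5% CO2) before compound transfer. Human liver microsomes plus NADPH, 0.5 mg/mL final apiece, supplied metabolism during the 16 h 37 C exposure.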

[7] = p53 small molecule agonists, cell-based qHTS assay with rat liver microsomes (AID 1963578)
Summary of the method: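 Fluorescence from a beta-lactamase reporter under a p53 response element was measured after cells had been incubated 16 h at 37 C with test compound and rat liver microsomes plus NADPH (0.5 mg/mL final each).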

[8] = p53 small molecule agonists, cell-based qHTS assay with human liver microsomes: qHTS cell viability counter screen (AID 1963579); also: nearly all actives have a fitted effect of over 45% in size
Summary of the method: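 Seed p53RE-bla cells at 4,000 per well; incubate 5 h at 37 C; add compound, human liver microsomes and NADPH; incubate 16 h at 37 C; add CellTiter-Glo; after 30 min at room temperature, read luminescence.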

[9] = p53 small molecule agonists, cell-based qHTS assay with rat liver microsomes: qHTS cell viability counter screen (AID 1963580); also: nearly all actives have a fitted effect of over 45% in size
Summary of the method: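 After the beta-lactamase ratio was read, CellTiter-Glo was added to the same wells and luminescence measured at 30 min; cells had been treated 16 h at 37 C with compounds, rat liver microsomes and NADPH (0.5 mg/mL final each).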

[10] = p53 small molecule agonists, cell-based qHTS assay: qHTS cell viability counter screen (AID 1963581); also: nearly all actives have a fitted effect of over 45% in size
Summary of the method: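 Viability was counter-screened in parallel with the p53 agonist reporter by measuring intracellular ATP luminescence in the same HCT-116 p53RE-bla wells after 16 h compound treatment at 37 C.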

[11] = p53 small molecule agonists, cell-based qHTS assay (AID 1963582; active = well fitted activation curve with a large enough effect in the signal ratio in the repeat runs, not every such curve was filed as active; the % refers to the signal ratio)
Summary of the method: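 Cells carrying a p53-responsive bla reporter are treated with test compounds for 16 h at 37 C; beta-lactamase activity is then detected with LiveBLAzer B/G FRET substrate after 2 h at room temperature.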

[12] = target: 5-hydroxytryptamine receptor 2A (Homo sapiens) (UniProt P28223); assay: 5-hydroxytryptamine receptor 2A (HTR2A) small molecule agonists, cell-based qHTS assay (AID 1963587); also: nearly all actives have a fitted effect of over 30% in size
Chain of 5-hydroxytryptamine receptor 2A (Homo sapiens) (P28223 whole entry, looked up): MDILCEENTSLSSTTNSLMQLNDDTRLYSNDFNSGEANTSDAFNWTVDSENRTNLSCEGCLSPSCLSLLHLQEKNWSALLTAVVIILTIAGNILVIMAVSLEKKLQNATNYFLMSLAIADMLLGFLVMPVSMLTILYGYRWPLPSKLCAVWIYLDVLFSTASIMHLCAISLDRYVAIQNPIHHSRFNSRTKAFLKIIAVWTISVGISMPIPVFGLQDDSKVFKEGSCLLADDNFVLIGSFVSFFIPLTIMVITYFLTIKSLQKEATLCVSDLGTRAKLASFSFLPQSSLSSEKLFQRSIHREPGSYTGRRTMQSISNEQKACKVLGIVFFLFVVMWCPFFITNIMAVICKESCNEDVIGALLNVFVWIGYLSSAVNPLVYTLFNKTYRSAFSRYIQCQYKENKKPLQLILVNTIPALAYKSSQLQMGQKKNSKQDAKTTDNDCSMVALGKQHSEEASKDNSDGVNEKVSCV
Summary of the method: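 CHO cells stably expressing human HTR2A, plated 18 h, loaded with calcium dye 1 h at 37 C. Agonist mode: compounds added and intracellular calcium fluorescence recorded kinetically for 2 min at 1 sec intervals.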

[13] = target: Muscarinic acetylcholine receptor M1 (Homo sapiens) (UniProt P11229); assay: Cholinergic receptor muscarinic 1 (CHRM1) small molecule antagonists, cell-based qHTS assay (AID 1963588); also: nearly all actives have a fitted effect of over 40% in size
Chain of Muscarinic acetylcholine receptor M1 (Homo sapiens) (P11229 whole entry, looked up): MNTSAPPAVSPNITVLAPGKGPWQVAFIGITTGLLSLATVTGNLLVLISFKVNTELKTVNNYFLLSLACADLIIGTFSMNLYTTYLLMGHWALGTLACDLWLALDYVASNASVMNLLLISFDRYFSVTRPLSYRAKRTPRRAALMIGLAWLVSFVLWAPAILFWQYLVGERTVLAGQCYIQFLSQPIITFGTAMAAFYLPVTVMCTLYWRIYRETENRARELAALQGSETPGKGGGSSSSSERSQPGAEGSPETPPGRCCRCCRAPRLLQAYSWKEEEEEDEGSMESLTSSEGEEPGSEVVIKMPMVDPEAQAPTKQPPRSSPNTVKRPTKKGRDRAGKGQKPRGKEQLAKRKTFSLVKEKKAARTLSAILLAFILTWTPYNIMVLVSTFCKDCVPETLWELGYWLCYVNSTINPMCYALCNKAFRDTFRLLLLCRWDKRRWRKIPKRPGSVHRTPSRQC
Summary of the method: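 Compounds were tested at 15 concentrations in three independent runs. Dye-loaded CHRM1-CHO cells were exposed 5 min at room temperature before stimulation by acetylcholine added at 50nM. Intracellular calcium was read kinetically on FDSS for 3 min.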

[14] = target: Muscarinic acetylcholine receptor M1 (Homo sapiens) (UniProt P11229); assay: Cholinergic receptor muscarinic 1 (CHRM1) small molecule agonists, cell-based qHTS assay (AID 1963589); also: nearly all actives have a fitted effect of over 35% in size
Summary of the method: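 Cells were plated and incubated 18 h at 37 C/5% CO2, loaded with calcium dye for 1 h at 37 C, then treated with compounds in DMSO. Fluorescence was recorded kinetically at 1 sec intervals.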

[15] = cAMP Responsive Elements (CRE) small molecule agonists, cell-based qHTS assay (AID 1963590)
Summary of the method: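 Cells carrying a CRE-driven beta-lactamase reporter (HEK 293T) are seeded, incubated overnight (18 h), and treated with test compounds for 3 h at 37 C; reporter activity is then detected with a FRET substrate after 2 h at room temperature.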

[16] = cAMP Responsive Elements (CRE) small molecule antagonists, cell-based qHTS assay (AID 1963591; active = well fitted inhibition curve with a large enough effect in the signal ratio in the repeat runs, not every such curve was filed as active; the % refers to the signal ratio)
Summary of the method: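 Cells (CRE-bla HEK 293T, DMEM with 10% dialyzed FBS and 25 mM HEPES) are seeded and incubated 18 h. Compounds are added with NKH477 agonist at 0.25 uM final for 3 h, then FRET substrate for 2 h.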

[17] = target: Beta-2 adrenergic receptor (Homo sapiens) (UniProt P07550); assay: Adrenergic beta2 receptor (ADRB2) small molecule antagonists, cell-based qHTS assay (AID 1963592); also: series mostly up to about 92 µM; nearly all actives have a fitted effect of over 50% in size
Chain of Beta-2 adrenergic receptor (Homo sapiens) (P07550 whole entry, looked up): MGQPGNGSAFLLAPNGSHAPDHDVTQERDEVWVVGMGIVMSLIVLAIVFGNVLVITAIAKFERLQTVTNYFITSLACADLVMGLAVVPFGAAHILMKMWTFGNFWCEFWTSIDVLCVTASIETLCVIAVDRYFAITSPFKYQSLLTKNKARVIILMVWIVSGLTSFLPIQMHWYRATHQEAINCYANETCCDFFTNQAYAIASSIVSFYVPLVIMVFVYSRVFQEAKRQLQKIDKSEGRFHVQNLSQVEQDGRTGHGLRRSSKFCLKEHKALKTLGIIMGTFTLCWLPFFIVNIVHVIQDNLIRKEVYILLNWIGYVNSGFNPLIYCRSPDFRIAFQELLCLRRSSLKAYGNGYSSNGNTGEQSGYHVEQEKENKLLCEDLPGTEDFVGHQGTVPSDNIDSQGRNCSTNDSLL
Summary of the method: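 Assay format: CHO-ADRB2 cells, 18-20hr seeding at 37C/5% CO2, then compound plus 1nM isoproterenol agonist mix for 0.5hr RT. Homogeneous time-resolved fluorescence cAMP detection after 1hr, expressed as 665/615 nm ratio.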

[18] = target: Beta-2 adrenergic receptor (Homo sapiens) (UniProt P07550); assay: Adrenergic beta2 receptor (ADRB2) small molecule agonists, cell-based qHTS assay (AID 1963593); also: potency is read from the fitted curve at half-maximal effect;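 as to activation: CHO cells stably overexpressing human ADRB2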
Summary of the method: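 CHO cells stably over-expressing ADRB2 were plated overnight at 37C, then dosed with compounds plus a stimulation mix containing 100uM IBMX and 25uM Ro-20-1724 for 0.5hr at room temperature. cAMP was measured by HTRF competition, 1hr.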

[19] = target: D(2) dopamine receptor (Homo sapiens) (UniProt P14416); assay: Dopamine D2 receptor (DRD2) small molecule agonists, cell-based qHTS assay (AID 1963594); also: nearly all actives have a fitted effect of over 35% in size
Chain of D(2) dopamine receptor (Homo sapiens) (P14416 whole entry, looked up): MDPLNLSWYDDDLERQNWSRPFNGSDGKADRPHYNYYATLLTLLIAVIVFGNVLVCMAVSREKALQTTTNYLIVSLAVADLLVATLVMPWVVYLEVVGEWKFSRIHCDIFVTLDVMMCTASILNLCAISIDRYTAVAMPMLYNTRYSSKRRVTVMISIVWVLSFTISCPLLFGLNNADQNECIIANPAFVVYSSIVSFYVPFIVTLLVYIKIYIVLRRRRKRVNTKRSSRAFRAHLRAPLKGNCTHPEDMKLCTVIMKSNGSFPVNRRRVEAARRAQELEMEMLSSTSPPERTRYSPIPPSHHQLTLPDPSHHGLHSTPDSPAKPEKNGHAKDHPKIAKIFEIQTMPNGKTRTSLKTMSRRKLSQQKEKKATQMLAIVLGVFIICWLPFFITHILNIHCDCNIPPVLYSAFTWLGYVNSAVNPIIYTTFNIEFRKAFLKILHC
Summary of the method: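 HEK293 cells stably expressing human DRD2, pre-treated with PDE inhibitor Ro20-1724 (0.1 mM final) and compound 10 min at room temperature, then stimulated with NKH477 (200nM […]) for 30 min. cAMP read by HTRF (665/620 nm).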

[20] = target: D(2) dopamine receptor (Homo sapiens) (UniProt P14416); assay: Dopamine D2 receptor (DRD2) small molecule antagonists, cell-based qHTS assay (AID 1963595; active = well fitted inhibition curve with a large enough effect in the signal ratio in the repeat runs, with a control signal flat; the % refers to the signal ratio)
Summary of the method: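 HEK293 cells stably expressing DRD2, preincubated with 0.1 mM Ro20-1724 and compounds 10 min, were stimulated with 200 nM NKH477 plus 12 nM quinpirole for 30 min at room temperature; cAMP measured by HTRF (665/620 nm).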
% is scaled to controls: 0 for no effect and ±100 for the full control effect.

NS(=O)(=O)c1cc2c(cc1C(F)(F)F)NC(Cc1ccccc1)NS2(=O)=O (stereo not given)
active: Potency [18] 1500 nM
inactive: Potency [1] | Potency [2] | Potency [3] | Potency [4] | Potency [5] | Potency [6] | Potency [7] | Potency [8] | Potency [9] | Potency [10] | Potency [11] | Potency [12] | Potency [13] | Potency [14] | Potency [15] | Potency [16] | Potency [17] | Potency [19] | Potency [20]

O=C(O)c1ccc(OCCCOc2ccc(C(=O)O)cc2)cc1
inactive: Potency [1] | Potency [2] | Potency [3] | Potency [4] | Potency [5] | Potency [6] | Potency [7] | Potency [8] | Potency [9] | Potency [10] | Potency [11] | Potency [12] | Potency [14] | Potency [15] | Potency [16] | Potency [17] | Potency [18] | Potency [19] | Potency [20]

CCOC(=O)CC(C(C)=O)C(C)=O
inactive: Potency [1] | Potency [2] | Potency [3] | Potency [4] | Potency [5] | Potency [6] | Potency [7] | Potency [8] | Potency [9] | Potency [10] | Potency [11] | Potency [12] | Potency [13] | Potency [14] | Potency [15] | Potency [17] | Potency [18] | Potency [19] | Potency [20]

O=C(O)CONC(=O)c1ccccc1
inactive: Potency [1] | Potency [2] | Potency [3] | Potency [4] | Potency [5] | Potency [6] | Potency [7] | Potency [8] | Potency [9] | Potency [10] | Potency [11] | Potency [12] | Potency [13] | Potency [14] | Potency [16] | Potency [17] | Potency [18] | Potency [19] | Potency [20]

CN(C)c1ccc(/C=C/c2ccc([N+](=O)[O-])cc2)cc1
inactive: activity change, negative = cytotoxicity [1] 0.836% [at 8.39 µM] | activity, positive = activation [2] 12.5% [at 8.39 µM] | activity change [3] 5.74% [at 5.22 µM, hits give high values] | activation [4] 7.36% [at 6.97 µM] | activation [5] 0.221% [at 5.23 µM] | activation [6] -2.79% [at 5.99 µM] | activation [7] -4.52% [at 5.99 µM] | activity change, negative = cytotoxicity [8] 0.0681% [at 5.99 µM] | activity change, negative = cytotoxicity [9] -5.21% [at 5.99 µM] | activity change, negative = cytotoxicity [10] -1.3% [at 5.99 µM] | activation [11] -2.24% [at 5.99 µM] | activation [12] 13.3% [at 7.02 µM] | activity, negative = inhibition [13] -8.69% [at 5.58 µM] | activation [14] 0.732% [at 6.97 µM] | activity change, negative = inhibition [16] 1.12% [at 8.39 µM] | activity change, negative = inhibition [17] 1.64% [at 8.39 µM] | activation [19] -5.78% [at 8.39 µM] | activity change, negative = inhibition [20] -2.29% [at 8.38 µM]

CCCCCCCCCCCCCCCCBr
inactive: activity change, negative = cytotoxicity [1] 3.53% [at 19 µM] | activity, positive = activation [2] -1.44% [at 19 µM] | activity change [3] 0.0207% [at 11.8 µM, hits give high values] | activation [4] 1.03% [at 15.8 µM] | activation [5] -0.623% [at 11.8 µM] | activation [6] -0.838% [at 13.5 µM] | activation [7] -1.9% [at 13.6 µM] | activity change, negative = cytotoxicity [8] 0.899% [at 13.5 µM] | activity change, negative = cytotoxicity [9] 0.7% [at 13.5 µM] | activity change, negative = cytotoxicity [10] 4.33% [at 13.5 µM] | activation [11] 4.11% [at 13.5 µM] | activation [12] -4.48% [at 15.9 µM] | activity, negative = inhibition [13] -1.85% [at 12.6 µM] | activation [14] -0.125% [at 15.8 µM] | activation [15] -0.367% [at 19 µM] | activity change, negative = inhibition [16] -0.0105% [at 18.9 µM] | activity change, negative = inhibition [17] -0.441% [at 19 µM] | activation [18] -6.98% [at 19 µM] | activation [19] -0.697% [at 19 µM] | activity change, negative = inhibition [20] -0.776% [at 18.9 µM]

O=C1OC(=O)c2c(Cl)c(Cl)c(Cl)c(Cl)c21
inactive: Potency [1] | Potency [2] | Potency [3] | Potency [4] | Potency [5] | Potency [6] | Potency [7] | Potency [8] | Potency [9] | Potency [10] | Potency [11] | Potency [12] | Potency [13] | Potency [14] | Potency [15] | Potency [16] | Potency [17] | Potency [18] | Potency [19] | Potency [20]
